p53ts 39C tox: p53ts cell cytotoxicity, nonpermissive temperature; H1299-p53A138V viability at 39C, ATP luminescence, 24 h; actives 1.5% (n = 130,000); Potency, µM (series often up to 46.1 µM), hits mostly cytotoxic; note: nearly all actives have a fitted effect of over 55% in size
FLuc inh: inhibitors of firefly luciferase; P08659; actives 2.2% (n = 72,000); Potency, µM (highest dose often 57.1 µM), hits mostly inhibitors; AID 411; purified firefly luciferase, luminescence, 8 min; note: nearly all actives have a fitted effect of over 40% in size
Target sequence (P08659 whole entry, looked up): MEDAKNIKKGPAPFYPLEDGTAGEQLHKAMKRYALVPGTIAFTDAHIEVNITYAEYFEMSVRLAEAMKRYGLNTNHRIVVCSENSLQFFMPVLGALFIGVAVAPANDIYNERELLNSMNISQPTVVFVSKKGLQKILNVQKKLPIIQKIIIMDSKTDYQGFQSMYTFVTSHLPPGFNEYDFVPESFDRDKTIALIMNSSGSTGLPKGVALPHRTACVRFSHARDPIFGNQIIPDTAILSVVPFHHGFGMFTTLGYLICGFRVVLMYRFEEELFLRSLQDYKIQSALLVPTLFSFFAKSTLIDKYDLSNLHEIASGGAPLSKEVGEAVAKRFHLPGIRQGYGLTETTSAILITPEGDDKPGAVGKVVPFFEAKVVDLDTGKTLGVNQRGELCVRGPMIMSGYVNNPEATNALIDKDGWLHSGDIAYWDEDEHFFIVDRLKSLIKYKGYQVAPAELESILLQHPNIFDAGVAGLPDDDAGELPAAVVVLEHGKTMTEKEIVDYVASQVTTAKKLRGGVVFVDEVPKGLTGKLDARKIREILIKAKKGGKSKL
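Titration-based qHTS; buffer 50 mM imidazole pH 7.2, 50 mM KCl, 7 mM MgCl2, 10 uM ATP, 0.01% Tween 20, 0.05% BSA; luciferase/luciferin detector mix added after compound; 8 min, ambient; luminescence.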
Peg3 imprint: induces erasure of genomic imprints in mouse ES cells; Potency, µM (top dose mostly 60.7 µM), usual class: activators; mouse ES Peg3-LacZ reporter, beta-gal luminescence, 40 h; actives 0.02% (n = 110,000)
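Gelatin-coated wells received 300 freshly trypsinized female ES cells with a Peg3LacZ-Neo reporter on the maternal allele, then incubated 40 hours at 37C. BetaGlo was added for 5 minutes at room temperature before a single luminescence read.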
p53ts 32C kill: cytotoxicity in p53ts cells at permissive temperature. H1299-p53A138V at 32C, ATP luminescence viability, 24 h. Potency, µM (doses to about 46.1 µM), hits mostly cytotoxic. actives 0.93% (n = 130,000); note: nearly all actives have a fitted effect of over 55% in size
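H1299-p53 A138V cells (temperature-sensitive p53) exposed 24 h to up to 46 uM compound at 32C, where p53 is wild-type in conformation. Viability read as ATP luminescence and normalised to DMSO and 100 uM tamoxifen. AC50 fitted with the Hill equation.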
IkB signaling: IkB pathway inhibition in ABC-DLBCL cells | ABC-DLBCL IkBa-CBG/CBR dual luciferase ratio, 4 h; response scale: scaled: untreated 0%, proteasome inhibitor 100% | Potency, µM (series often up to 57.1 µM) | actives 0.04% (n = 110,000) | AID 445; active = well fitted curve in the direction sought with a large enough effect in the signal ratio, not every such curve was filed as active; inconclusive = small, poorly fitted or top-dose-only effect, or a change in a side signal; the % refers to the signal ratio;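 note: the direction sought is a rising ratio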
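Luminescence ratio of IκBα-fused green versus native red beetle luciferase in OCI-Ly3 cells, 4 h post-doxycycline with compound; red signal alone, scaled from basal (0%) to zero light (-100%), flagged nonspecific or cytotoxic effects.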
Large screens that a line does not name were inactive. Rows were chosen to be rich in hits. Some 2.4% of all compounds tested hit in one or more screens of this group. Unless noted, calls come from the whole dose curve; as a rule, active = well fitted curve in the direction sought with a large enough effect; inconclusive = small, poorly fitted or top-dose-only effect, or another doubt; inactive = no such curve, though single readings can be large; an effect the other way counts as inactive or inconclusive.

CCOC(=O)N1CCC(Nc2c(OCC)c(=O)c2=O)CC1	none
c1cncc(-c2nc(NCc3cccs3)c3ccccc3n2)c1	none
Cc1ccc(-c2nc(-c3ccccc3)no2)c(Cl)c1	p53ts 39C tox 7.9µM, FLuc inh 0.25µM, p53ts 32C kill 5µM, IkB signaling inconclusive
c1cc(-c2nnc(-c3ccncc3)o2)ccn1	none
CCOC(=O)Cc1c(C)nc2c(-c3cccc(Br)c3)c[nH]n2c1=O	p53ts 39C tox 13µM, p53ts 32C kill inconclusive, IkB signaling inconclusive
Cc1oc2ccc(O)c(CN(C)Cc3ccccc3)c2c1C(=O)Nc1ccccc1	p53ts 39C tox inconclusive, p53ts 32C kill inconclusive, IkB signaling inconclusive (no result: FLuc inh)
Cc1cc(C)c2c(N)c(C(=O)Nc3nccs3)sc2n1	p53ts 39C tox 1µM, FLuc inh 0.5µM, p53ts 32C kill 0.79µM
COC(=O)c1sc(-c2ccccc2)cc1NC(=O)Nc1ccc(F)cc1	IkB signaling inconclusive (no result: FLuc inh)
CCN1c2ccccc2NC2C1C(C(C)=O)C(=O)N2c1ccc(Cl)cc1 (stereo not given)	p53ts 39C tox 20µM, p53ts 32C kill inconclusive, IkB signaling inconclusive
CCOc1ccc(N2C(=O)CC(SCCN)C2=O)cc1 (stereo not given)	p53ts 39C tox 13µM, p53ts 32C kill 13µM (no result: Peg3 imprint)
O=C(CC(Nc1ccccc1)C(=O)O)c1ccccc1 (stereo not given)	FLuc inh 13µM, IkB signaling inconclusive
O=C(CSc1ncc2c(n1)-c1ccccc1N(Cc1ccc(Cl)cc1)S2(=O)=O)c1ccc(Cl)cc1	none (no result: FLuc inh)
COc1ccc(/C=N/n2c(N)nc3ccccc32)cc1OC	p53ts 39C tox inconclusive, FLuc inh 6.31µM, p53ts 32C kill inconclusive
Cc1cccn2c(=O)cc(COc3cccc(NC(=O)c4ccccc4F)c3)nc12	p53ts 39C tox 7.9µM, IkB signaling inconclusive (no result: FLuc inh)
Cc1ccc(-n2nc(C)c3c(C(=O)NCc4ccc(F)cc4)cc(C)nc32)cc1	none (no result: FLuc inh)
C=CS(=O)(=O)c1ccc(Oc2ccc(S(=O)(=O)C=C)cc2)cc1	p53ts 39C tox 10µM, IkB signaling inconclusive
CC(=O)Nc1cc(C(=O)NCc2ccc(F)cc2)ccc1Sc1ccc(C)cc1	IkB signaling inconclusive (no result: FLuc inh)
COc1ccccc1C(=O)NC1(C(F)(F)F)C(=O)Nc2c1c(=O)[nH]c(=O)n2-c1ccccc1 (stereo not given)	none (no result: FLuc inh)
CCCC(=O)Nc1nc2c(s1)CC(C(C)(C)C)CC2 (stereo not given)	none (no result: FLuc inh)
CN(C)CCCN(C(=O)c1cccs1)c1nc(-c2ccccc2)cs1	none (no result: Peg3 imprint)
CCCCN1c2ccccc2N(CCCO)c2cc(C)nnc21	p53ts 39C tox inconclusive, FLuc inh 16µM, p53ts 32C kill inconclusive
CCOc1ccc(N2C(=O)CC(Sc3nc(C)cc(C)n3)C2=O)cc1 (stereo not given)	none
CCC(C)c1ccc(O)c(NC(=O)c2cccnc2)c1 (stereo not given)	none
CCOC(=O)CNC(=O)c1cnn2cccnc12	none
COc1cc(C(=O)Nc2cc(-c3nc4cc(C)ccc4o3)ccc2C)cc(OC)c1OC	p53ts 39C tox inconclusive, FLuc inh 1µM, p53ts 32C kill 12.6µM, IkB signaling inconclusive
COc1ccc(NC(=O)c2cc(-c3ccc(C)o3)nc3ccccc23)cc1OC	p53ts 39C tox inconclusive, FLuc inh 2.5µM, IkB signaling inconclusive
COc1cc(NC(=O)CCc2c(C)nn(-c3ccc(N4CCCCC4)nn3)c2C)cc(OC)c1OC	p53ts 39C tox inconclusive, p53ts 32C kill inconclusive, IkB signaling inconclusive (no result: FLuc inh)
Cn1c(-c2ccc(CN3CCCCC3)o2)nc2ccccc21	FLuc inh 13µM
Cc1cccc(CCNC(=O)c2ccc3c(c2)nc2n3CCCCC2)c1	p53ts 39C tox 7.94µM, p53ts 32C kill 12.6µM, IkB signaling inconclusive (no result: FLuc inh)
N#Cc1cccc(-c2nc(NCc3cccs3)c3ccccc3n2)c1	Peg3 imprint 6.3µM
COCCNC(=O)c1ccccc1NC(=O)c1nsc2ccccc12	p53ts 32C kill inconclusive (no result: FLuc inh)
Cc1ccc(Cn2c(CO)cnc2SCC(=O)Nc2ccc(C)c(Cl)c2)cc1	p53ts 39C tox 13µM, IkB signaling inconclusive (no result: FLuc inh)
CCCN(CCC)c1nc(NC2CCN(C(=O)OCC)CC2)nc(OC)n1	p53ts 39C tox 20µM, IkB signaling inconclusive
CCOC(=O)Cc1c(C)nc(-c2ccccc2)[nH]c1=O	none
Cc1ccc(S(=O)(=O)c2cn(C)c3cc(N4CCCC(C)C4)c(F)cc3c2=O)c(C)c1 (stereo not given)	none (no result: p53ts 39C tox, FLuc inh, Peg3 imprint, IkB signaling)
COc1ccc(NC(=O)Nc2ccc3nccnc3c2)cc1	p53ts 39C tox inconclusive, FLuc inh 6.3µM, p53ts 32C kill inconclusive
NC[C@@H]1O[C@H](c2ccccc2)Cc2c1ccc(O)c2O	p53ts 39C tox inconclusive, p53ts 32C kill inconclusive
C=CCN1C=CC(=C/C=C(/C#N)C(=O)OCC)C=C1	p53ts 39C tox inconclusive, p53ts 32C kill 10µM (no result: FLuc inh, Peg3 imprint, IkB signaling)
COc1cccc2sc(N(C)c3ccccc3)nc12	p53ts 39C tox 12.6µM, FLuc inh 7.94µM, p53ts 32C kill 10µM
COc1cc(NS(=O)(=O)c2cnc(N)nc2)cc(OC)c1	none (no result: FLuc inh)
CCCCCNC(=O)C1CCC(Cn2c(=O)c3sccc3n(CC)c2=O)CC1 (stereo not given)	none (no result: FLuc inh)
COc1ccc(C(=O)Nc2ccc3c(c2)nc2n3CCSC2)cc1	p53ts 39C tox 6.3µM, FLuc inh 13µM, p53ts 32C kill 5µM
N=C(N)c1ccc(/C=C\c2ccc(C(=N)N)cc2)cc1	none
CC(C)C1=CC2=CC[C@H]3[C@@](C)(CCC[C@]3(C)C(=O)O)[C@@H]2CC1	none (no result: p53ts 39C tox, Peg3 imprint, p53ts 32C kill)
CCOc1ccc(CCNC(=O)c2ccc(-c3nc(COc4ccc(C)cc4)c(C)o3)cc2)cc1	none (no result: FLuc inh)
CCCC(=O)Nc1ccc2c(c1)nc1n2CCOC1	none
COc1cc2c(cc1OC)CN(C(=O)CC1CC3CCC1C3)CC2 (stereo not given)	p53ts 39C tox 13µM, FLuc inh 13µM, p53ts 32C kill 10µM, IkB signaling inconclusive
O=S(=O)(c1ccc(Oc2ccc(S(=O)(=O)N3CCOCC3)cc2)cc1)N1CCOCC1	none
O=C(NC1=NCCS1)c1ccncc1	none
CCOC(=O)c1c(NC(=O)c2cc3nc(-c4ccccc4)cc(C(F)(F)F)n3n2)sc2c1CCC(C)C2 (stereo not given)	none (no result: FLuc inh)
COc1ccc2oc(=O)c(-c3nc4ccc(C)cc4[nH]3)cc2c1	p53ts 39C tox inconclusive, IkB signaling inconclusive (no result: FLuc inh)
CC(=O)O[C@@H]1C[C@]2(C)[C@H](C[C@@H](O)[C@H]3[C@@]4(C)CC[C@@H](O)[C@@H](C)[C@@H]4CC[C@@]32C)/C1=C(\CCC=C(C)C)C(=O)O	none (no result: Peg3 imprint)
COc1ccc(C2=CC(c3cc(Br)ccc3F)n3c(nc4ccccc43)N2)cc1 (stereo not given)	p53ts 39C tox 10µM, p53ts 32C kill 16µM (no result: FLuc inh)
